These results are taken from PubChem BioAssay (Tox21).

Records with an inconclusive call do not appear. Calls of active or inactive are those of the source. Calls follow the shape of the dose curve; as a rule, active = well fitted cell-killing curve with a large enough effect in the repeat runs; inconclusive = weak or mixed curves, or effect the other way; inactive = no such curve, though single readings can be large or run the other way.
% is scaled to controls: 0 for no effect and ±100 for the full control effect; potency is read from the fitted curve at half-maximal effect.

This experiment in a line: qHTS assay to identify small molecule antagonists of the thyroid receptor (TR) signaling pathway - cell viability counter screen (AID 743064). Also: nearly all actives have a fitted effect of over 50% in size. As to conditions: GH3.TRE-Luc viability, CellTiter-Fluor, 24 h; series mostly up to 70.3 µM; activity change, negative = cytotoxic: at the top concentration. Put shortly: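 Viability of T3-stimulated (1 nM final) GH3.TRE-Luc cells is measured by CellTiter-Fluor fluorescence after 23.5 h compound exposure at 37 °C plus 30 min reagent incubation.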
For the molecule `O=C(Cc1ccccc1)OCc1ccccc1`, the “activity change, negative = cytotoxic” value is -2.31% [at 95 µM] (inactive).

In the case of `ClC(Cl)Br`, the “activity change, negative = cytotoxic” value was 4.06% [at 95 µM] (inactive).

In the case of `Nc1cc(Cl)ccc1O`, the Potency is 23.5 µM (active).

As for `CC1CCCCC1NC(=O)Nc1ccccc1` (centres undefined), the “activity change, negative = cytotoxic” value is -1.27% (inactive).

As to `CNC(=O)Oc1ccccc1C1OCCO1`, the “activity change, negative = cytotoxic” value is 1.87% (inactive).

As to `O=S(=O)(O)C(F)(F)C(F)(F)C(F)(F)C(F)(F)C(F)(F)C(F)(F)F`, the “activity change, negative = cytotoxic” value is 25.2% (inactive).

Turning to `CSc1ccc(C(=O)C(C)(C)N2CCOCC2)cc1`, the “activity change, negative = cytotoxic” value is 4.14% (inactive).

Turning to `O=[N+]([O-])c1ccc2c3c(cccc13)CC2`, the “activity change, negative = cytotoxic” value is 5.73% (inactive).

As for `COP(=S)(OC)Oc1ccc(S(N)(=O)=O)cc1`, the “activity change, negative = cytotoxic” value is -16.7% (inactive).

For `CCSC(=O)N(CC)C1CCCCC1`, the “activity change, negative = cytotoxic” value is 10.4% (inactive).

Take `c1coc(-c2nc3ccccc3[nH]2)c1`: the “activity change, negative = cytotoxic” value was 19.5% (inactive).

For `O=C1c2ccccc2C(=O)c2ccccc21`, the “activity change, negative = cytotoxic” value was 23.7% (inactive).

With `CCCCOC(=O)[C@@H](C)Oc1ccc(Oc2ccc(C#N)cc2F)cc1`, the “activity change, negative = cytotoxic” value was -5.07% (inactive).

For `O=C(O)C(Br)CBr` (centres undefined), the “activity change, negative = cytotoxic” value is 8.11% [at 95 µM] (inactive).

For `O=C(Nc1ccccc1)c1ccccc1I`, the “activity change, negative = cytotoxic” value was 16.6% (inactive).

In the case of `O=CNC(N1CCN(C(NC=O)C(Cl)(Cl)Cl)CC1)C(Cl)(Cl)Cl` (centres undefined), the “activity change, negative = cytotoxic” value was -1.84% (inactive).

Regarding `Cc1coc2c1CCC(C)C2` (centres undefined), the “activity change, negative = cytotoxic” value was -10.4% [at 95 µM] (inactive).

In the case of `CC1=C(C(=O)Nc2ccccc2)S(=O)(=O)CCO1`, the Potency is 30.6 µM (active).

For `CC(Cl)(Cl)[N+](=O)[O-]`, the “activity change, negative = cytotoxic” value was 2.83% (inactive).

For `CNC(=O)Oc1ccc(N(C)C)c(C)c1`, the “activity change, negative = cytotoxic” value was -11.8% (inactive).

On to `CCOP(=S)(OCC)Oc1ncn(-c2ccccc2)n1`, for which the “activity change, negative = cytotoxic” value is -3.55% (inactive).

For the molecule `CC(C)COP(=O)(OCC(C)C)OCC(C)C`, the “activity change, negative = cytotoxic” value is -2.28% (inactive).

Consider `CCOC(=O)N(C)C(=O)CSP(=S)(OCC)OCC`, for which the “activity change, negative = cytotoxic” value was -7.86% (inactive).

As for `COc1cccc2c1cc([N+](=O)[O-])c1c(C(=O)O)cc3c(c12)OCO3`, the Potency was 3.06 µM (active).
